Inconclusive results are not listed. The source made the active and inactive calls. Calls follow the shape of the dose curve; as a rule, active = well fitted activation curve with a large enough effect; inconclusive = small, poorly fitted or top-dose-only effect; inactive = flat fitted curve, though single readings scatter.
Experiment: qHTS for Inhibitors of Cell Surface uPA Generation: FP59 Counterscreen for Cherry-picked Compounds; also: 0% is about no effect
Details: FP59 anthrax toxin cytotoxicity counterscreen, cells; series mostly up to 115 µM; activity (protection from FP59): at the top concentration

Q: Which “activity (protection from FP59)” value does the source give for `O=C(c1cccc(F)c1)N1CCN(Cc2cccc(Br)c2)CC1` here?
A: Its value is -0.552% (inactive).

Q: With `COCc1c(C(=O)Nc2nc(C)cs2)oc2ccccc12` as the molecule, how does the “activity (protection from FP59)” value read?
A: The value was -1.52% (inactive).

Q: Which “activity (protection from FP59)” value does the source give for `Cc1ccc(N=C2SCCCN2C(=O)c2cccc(N3C(=O)CCC3=O)c2)cc1Cl` here?
A: The value was -1.37% (inactive).

Q: For `COc1cccc(C(=O)NCc2ccc3[nH]c(C)cc3c2)c1`, which “activity (protection from FP59)” value is on record?
A: The value was -1.38% (inactive).

Q: For `Cc1cc(C)nc(N2N=C(C(F)(F)F)CC2=O)n1`, which “activity (protection from FP59)” value is on record?
A: Its value is -1.28% (inactive).

Q: For `CC(C)C(=O)Nc1nnc(SCc2cccc(F)c2)s1`, which “activity (protection from FP59)” value is on record?
A: Its value is -1.27% (inactive).

Q: For `Cc1ccc(S(=O)(=O)Nc2nc(C)cc(N/N=C/c3ccc(O)cc3)n2)cc1`, which “activity (protection from FP59)” value is on record?
A: Its value is 0.72% (inactive).

Q: Which “activity (protection from FP59)” value does the source give for `O=C(N/N=C/c1cccnc1)c1ccccc1[N+](=O)[O-]` here?
A: Its value is -1.36% (inactive).

Q: With `Cc1ccc(C(=O)COc2cc(O)c3c(=O)cc(-c4ccccc4)oc3c2)cc1` as the molecule, how does the “activity (protection from FP59)” value read?
A: The value was -1.17% (inactive).

Q: For `CCCCn1c(N)c(N(CCC(C)C)C(=O)c2sc3nc4n(c(=O)c3c2C)CCC4)c(=O)[nH]c1=O`, which “activity (protection from FP59)” value is on record?
A: Its value is -1.37% (inactive).

Q: Which “activity (protection from FP59)” value does the source give for `COC(=O)/C(C#N)=C/c1c(N2CCN(c3ccccc3)CC2)nc2c(C)cccn2c1=O` here?
A: The value was 0.153% (inactive).

Q: Which “activity (protection from FP59)” value does the source give for `COc1ccccc1CCNC(=O)C(=O)NCC1OCCN1S(=O)(=O)c1ccc(OC)c(OC)c1` (centres undefined) here?
A: Its value is -1.42% (inactive).

Q: With `COCCNS(=O)(=O)c1cc(OC)c(C)cc1C` as the molecule, how does the “activity (protection from FP59)” value read?
A: Its value is -1.25% (inactive).

Q: For `COc1ccc(C2=NOC(CNC(N)=S)C2)cc1` (centres undefined), which “activity (protection from FP59)” value is on record?
A: The value was -1.38% (inactive).

Q: Which “activity (protection from FP59)” value does the source give for `O=C(COC(=O)c1ccc2ncsc2c1)NCc1cccc(Cl)c1` here?
A: Its value is -1.35% (inactive).

Q: With `COc1ccc2nc(C)cc(Nc3ccccc3O)c2c1` as the molecule, how does the “activity (protection from FP59)” value read?
A: Its value is -1.53% (inactive).

Q: Which “activity (protection from FP59)” value does the source give for `CC(=O)N1CCN(C(=O)CSc2cc(C)c(Br)cc2C)CC1` here?
A: Its value is -1.27% (inactive).

Q: For `O=C(Cn1cnc2c(OCc3ccccc3)ncnc21)NCCCN1CCCC1=O`, which “activity (protection from FP59)” value is on record?
A: The value was -1.32% (inactive).

Q: For `Cc1cc(C)n2c(SCC#N)nnc2n1`, which “activity (protection from FP59)” value is on record?
A: The value was -0.579% (inactive).

Q: For `O=C(O)CNS(=O)(=O)c1ccc2c(c1)Cc1cc(S(=O)(=O)NCC(=O)O)ccc1-2`, which “activity (protection from FP59)” value is on record?
A: Its value is -1.23% (inactive).

Q: Which “activity (protection from FP59)” value does the source give for `COC(=O)c1ccc(N2CCN(c3ccccc3)CC2)c(NC(=O)C2CC2)c1` here?
A: The value was -1.64% (inactive).

Q: Which “activity (protection from FP59)” value does the source give for `CC1(C)S[C@@H]2[C@H](NC(=O)C(C(=O)O)c3ccccc3)C(=O)N2[C@H]1C(=O)O` (some centres undefined) here?
A: Its value is -1.39% (inactive).

Q: With `COc1ccccc1NC(=O)Cn1ncc2c1-c1ccccc1OC2` as the molecule, how does the “activity (protection from FP59)” value read?
A: The value was -1.3% (inactive).

Q: For `COc1ccc(C(=O)NC(C)c2cnn(-c3ccccn3)c2C)o1` (centres undefined), which “activity (protection from FP59)” value is on record?
A: The value was -1.07% (inactive).

Q: Which “activity (protection from FP59)” value does the source give for `O=C(NNC(=O)c1cccnc1)c1ccncc1` here?
A: The value was -1.3% (inactive).

Q: For `O=C(Nc1cccc(NC(=O)c2ccc(F)cc2)c1)c1ccc(F)cc1`, which “activity (protection from FP59)” value is on record?
A: Its value is -1.25% (inactive).

Q: For `CCCN1CCN(C2CCCCC2NS(=O)(=O)c2ccc(Cl)cc2)CC1` (centres undefined), which “activity (protection from FP59)” value is on record?
A: The value was -1.5% (inactive).

Q: With `CCN(CC)c1c([N+](=O)[O-])c(=O)sc2ccccc12` as the molecule, how does the “activity (protection from FP59)” value read?
A: The value was -1.13% (inactive).

Q: For `O=C(CNC(=O)N1CC(=O)Nc2ccccc21)Nc1cc(Cl)ccc1Cl`, which “activity (protection from FP59)” value is on record?
A: The value was -1.54% (inactive).

Q: Which “activity (protection from FP59)” value does the source give for `Cc1cc2[nH]c(=O)c(=O)[nH]c2cc1S(=O)(=O)NC1CCC(C)CC1` (centres undefined) here?
A: The value was -1.23% (inactive).

Q: With `O=C1C[C@@H]2CCN3C(=O)CCC[C@@H]([C@H]23)[C@H]1Cc1ccccc1` as the molecule, how does the “activity (protection from FP59)” value read?
A: The value was -1.4% (inactive).

Q: Which “activity (protection from FP59)” value does the source give for `OCC1CCCCN1CC(O)COC(c1ccc(F)cc1)c1ccc(F)cc1` (centres undefined) here?
A: Its value is -1.2% (inactive).

Q: Which “activity (protection from FP59)” value does the source give for `Cc1oc2c(Cl)c(Cl)c(O)c(CN(C)C)c2c1C(=O)c1ccc(Cl)cc1` here?
A: Its value is -0.466% (inactive).

Q: For `C[C@@]12C(=O)N(CC3CCCO3)CC(=O)N1[C@H]1c3cc(Cl)ccc3OC[C@@H]1[C@@H]2c1ccccc1` (some centres undefined), which “activity (protection from FP59)” value is on record?
A: Its value is 4.34% (inactive).

Q: With `COc1cc(NC(=O)COC(=O)c2cc(S(=O)(=O)N3CCCCC3)ccc2Cl)c(C)cc1[N+](=O)[O-]` as the molecule, how does the “activity (protection from FP59)” value read?
A: Its value is -1.36% (inactive).

Q: For `COc1ccccc1N=Nc1c(C)[nH]n(-c2ccccc2)c1=O`, which “activity (protection from FP59)” value is on record?
A: The value was -1.4% (inactive).

Q: With `O=C(CSc1ccc(Cl)cc1)Nc1ccc(C2SCCS2)cc1` as the molecule, how does the “activity (protection from FP59)” value read?
A: Its value is -1% (inactive).

Q: With `CCN(CC)c1ccc(C=NCCc2ccc(S(N)(=O)=O)cc2)cc1` as the molecule, how does the “activity (protection from FP59)” value read?
A: The value was -0.849% (inactive).

Q: Which “activity (protection from FP59)” value does the source give for `Cc1cc(C)cc(NC(=O)Cc2ccc(NC3=NC4CS(=O)(=O)CC4S3)cc2)c1` (centres undefined) here?
A: Its value is -1.22% (inactive).
